High-throughput results (PubChem BioAssay)
Six1-Eya2 inh: inhibitors of human Six1/Eya2 interaction | Q15475+O00167 | AlphaScreen GST-Six1/His-Eya2 binding, biochemical; stronger effect = lower value | activity change, % (no concentration beside the values) | actives 0.56% (n = 360,000) | AID 651725; in the data active = activity change below about -65%; inconclusive = mostly about -30% to -63%
Target sequence (O00167 whole entry, looked up): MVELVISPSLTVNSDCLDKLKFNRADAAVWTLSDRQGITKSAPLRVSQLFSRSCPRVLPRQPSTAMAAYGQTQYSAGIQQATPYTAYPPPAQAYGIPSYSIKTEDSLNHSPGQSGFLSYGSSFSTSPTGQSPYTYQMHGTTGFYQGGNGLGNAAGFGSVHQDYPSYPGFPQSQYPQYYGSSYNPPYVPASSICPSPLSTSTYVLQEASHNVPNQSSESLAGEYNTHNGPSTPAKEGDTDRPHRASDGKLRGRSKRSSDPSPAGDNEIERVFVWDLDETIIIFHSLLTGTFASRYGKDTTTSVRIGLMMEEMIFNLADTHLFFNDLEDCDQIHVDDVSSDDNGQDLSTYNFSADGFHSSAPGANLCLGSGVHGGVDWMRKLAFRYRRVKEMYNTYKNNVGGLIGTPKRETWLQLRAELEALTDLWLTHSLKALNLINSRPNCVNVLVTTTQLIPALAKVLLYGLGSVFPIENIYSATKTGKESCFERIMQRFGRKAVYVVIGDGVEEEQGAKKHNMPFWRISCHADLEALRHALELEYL
Target sequence (Q15475 whole entry, looked up): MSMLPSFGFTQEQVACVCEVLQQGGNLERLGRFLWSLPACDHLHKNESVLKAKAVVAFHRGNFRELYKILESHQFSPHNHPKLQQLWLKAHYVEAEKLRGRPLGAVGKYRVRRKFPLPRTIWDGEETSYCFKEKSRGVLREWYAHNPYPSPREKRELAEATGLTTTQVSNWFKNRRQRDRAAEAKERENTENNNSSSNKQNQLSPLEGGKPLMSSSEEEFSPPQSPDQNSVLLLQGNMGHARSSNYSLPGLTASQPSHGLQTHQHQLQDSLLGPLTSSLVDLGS
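Six1/Eya2 binding was read as AlphaScreen signal after compounds were pinned into GST-Six1 plus His-tagged Eya2 (5X stock 250/500 nM) in pH 8.0 Tris/NaCl/TCEP buffer, beads added, then incubated 1 h, 37 C, dark.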
TDP1 inh: blocks human tyrosyl-DNA phosphodiesterase 1; actives 0.28% (n = 350,000); Potency, µM (doses to about 130 µM), usual class: inhibitors; recombinant TDP1, AlphaScreen DNA substrate cleavage; AID 485290; Q9NUW8; also: nearly all actives have a fitted effect of over 40% in size
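Signal: AlphaScreen proximity between streptavidin donor and anti-FITC acceptor beads on intact substrate. Reaction: Tdp1 1 nM, substrate 15 nM final, 5 min RT after 15 min compound preincubation.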
CtBP-E1A inh: inhibitors of CtBP/E1A interaction; activity change, % (test concentration not listed); AlphaScreen GST-E1A/His-CtBP binding, 1536-well; stronger effect = lower value; actives 0.49% (n = 340,000); in the data active = activity change below about -65%; inconclusive = mostly about -30% to -63%
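AlphaScreen with 125 nM GST-E1A and 125 nM His-CtBP (5X stocks) in Tris pH 8.0, 300 mM NaCl, BSA, Tween 20, TCEP. Compounds preincubated 2 h at 37 deg C, then glutathione donor/nickel acceptor beads added for 1 h at 37 deg C in dark.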
DT40 TDP1 no CPT: qHTS for Inhibitors of human tyrosyl-DNA phosphodiesterase 1 (TDP1): qHTS in cells in absence of CPT. DT40 Tdp1-/- hTDP1 cells, no CPT, ATP luminescence, 48 h. Potency, µM (top dose mostly 46.2 µM), actives largely listed as inhibitors. actives 15% (n = 420,000); also: nearly all actives have a fitted effect of over 55% in size
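A cellular qHTS used chicken DT40 cells lacking endogenous Tdp1 but carrying stably transfected human TDP1. Compounds were applied without camptothecin, and cell growth kinetics were judged by ATP-dependent luminescence after ≥48 hr.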
TDP1 cell CPT: growth inhibition of DT40 Tdp1-/-;hTDP1 cells with camptothecin (screen for TDP1 inhibitors); chicken DT40 Tdp1-/-;hTDP1 cells + 20 nM CPT, ATP luminescence, 48 h; Potency, µM (highest dose often 46.2 µM), usual class: inhibitors; actives 12% (n = 420,000); also: nearly all actives have a fitted effect of over 55% in size
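Cell growth measured by CellTiter-Glo luminescence after a minimum 48 h, 37 C compound exposure with 20 nM CPT in Tdp1-knockout DT40 cells stably expressing hTDP1, seeded 400/well; qHTS titration format.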
IL1B secr inh: inflammasome signaling inhibition, IL-1 beta readout; THP-1 LPS/ATP IL-1B secretion, AlphaLISA, 16 h; stronger effect = lower value; activity change, % at 57.5 µM; actives 4.7% (n = 360,000); AID 743279; in the data active = activity change below about -50%; inconclusive = mostly about -30% to -49%
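THP-1 cells pretreated 1 hr with compounds (up to 57.5 uM final), then stimulated with LPS (250 ng/mL final) plus ATP (1.25 mM final); secreted IL-1B measured by AlphaLISA after 16 hr, decreased signal indicating inhibition.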
Numbers stand for hits; 0 = inactive; ? = inconclusive; - = not tested or not shown; [ ] = another dose, or the depositor's remark. Most compounds without a hit are left out; they make up all but 18% or so of the library. Unless noted, calls follow the shape of the dose curve; as a rule, active = well fitted curve in the direction sought with a large enough effect; inconclusive = small, poorly fitted or top-dose-only effect, or another doubt; inactive = no such curve, though single readings can be large; an effect the other way counts as inactive or inconclusive.

SMILES	Six1-Eya2 inh	TDP1 inh	CtBP-E1A inh	DT40 TDP1 no CPT	TDP1 cell CPT	IL1B secr inh
COc1cc2c(cc1OC)C1(Nc3c-2c(Cc2ccccc2)nn3-c2ccccc2)C(=O)Nc2ccccc21 (stereo unspecified)	0	0	0	23.1µM	?	0
CC(C)c1ccc(C(C)NC(=O)C2CCCC2)cc1 (stereo unspecified)	0	-	-	?	0	0
COCCCNCCOCCOc1ccccc1-c1ccccc1	0	0	0	?	?	0
Cc1ccccc1C(OCCN(C(C)C)C(C)C)c1ccccc1 (stereo unspecified)	0	0	0	?	?	-53
O=C(N/N=C/c1cn[nH]c1-c1ccc(F)cc1)c1ccncc1	0	0	0	0	0	0
Cc1ccc(C)c2[nH]c(=O)c(CN(CC3CCCO3)C(=O)NC3CCCCC3)cc12 (stereo unspecified)	0	0	0	?	23µM	0
OC(c1cc(F)cc(Cl)c1)c1ncc(-c2ccc3ccccc3c2)[nH]1 (stereo unspecified)	?	-	0	13µM	18.4µM	0
N#CCc1c(C#N)c(N)nc(N2CCOCC2)c1C#N	0	-	-	0	?	0
O=S(=O)(CCNCCc1ccccc1)NC1CCCCC1	0	-	0	0	0	0
O=C(NC1CCCCC1)c1ccc2c(c1)S(=O)(=O)c1ccccc1C2=O	0	-	0	?	0	0
Cc1ccccc1NC(=S)NCCC(c1ccccc1)c1ccccc1	0	0	?	?	?	-61.5
Cc1ccc(Cc2c(-c3cccc(Br)c3)nc3cc(C)c(Br)c(C)n23)cc1	0	-	0	?	?	0
CN(C(=O)CSc1nc(N)c2c3c(sc2n1)CSC(C)(C)C3)c1ccccc1	0	0	0	16.4µM	16.4µM	-55.0
CCCN(CCC)Cc1c(C(=O)N/N=C/C(C)=C\c2ccco2)nnn1-c1nonc1N	0	0	0	16µM	21µM	-60
COc1ccc(CC(=O)Nc2cccc3ccccc23)cc1OC	0	0	0	?	?	0
COc1ccc(-c2cc(-c3ccc(OC)c(OC)c3)n[nH]2)c(O)c1	0	0	0	21µM	26µM	0
C[C@@]12C(C[C@H](O)[C@@]34C[C@@H](CCC13)[C@@H](CO)C4=O)[C@](C)(C(=O)O)CC[C@@H]2O (stereo partly specified)	0	-	0	?	?	0
COc1ccc(CNc2ccc(Cl)cc2)cc1Cn1ccnc1	?	-	?	16µM	?	-71
O=C(CNS(=O)(=O)c1ccccc1)Nc1ccc(C(F)(F)F)cc1	0	0	0	16µM	16µM	0
O=C(Nc1ccccc1C(=O)O)c1cccc(NC(=O)c2ccccc2Br)c1	0	-	0	?	0	0
C[C@@H]1CN([C@H](C)CO)C(=O)CCCn2nncc2CO[C@H]1CN(C)S(C)(=O)=O	0	-	0	?	0	0
CN1CCN(c2ccc(CNS(=O)(=O)Cc3cccc(C(F)(F)F)c3)cc2)CC1	0	0	-	3.7µM	6.5µM	0
Cc1nc2c3ccccc3nc(NNC(=O)CCC(=O)N3CCN(c4cccc(C(F)(F)F)c4)CC3)n2n1	-	0	-	23.1µM	20.6µM	-
CCCCOc1ccc(C2=NC(c3ccncc3)=Nc3ccc(OCC)cc3N2)cc1	-	0	-	?	16.4µM	-
O=C(CNC1C(=O)Nc2ccccc21)Sc1ccccc1 (stereo unspecified)	0	0	0	0	0	0
SMILES	Six1-Eya2 inh	TDP1 inh	CtBP-E1A inh	DT40 TDP1 no CPT	TDP1 cell CPT	IL1B secr inh
Cc1cc2nc(-c3ccc(F)cc3)c(CC(C)(C)C)n2c(C)c1Br	0	-	0	21µM	26µM	0
c1cncc(OC2CCN(Cc3ccc4c(c3)CN(Cc3ccc5c(c3)CCO5)CCO4)CC2)c1	-	-	-	18µM	0[9.04 µM]	-
CCNc1ncc2nc(-c3cccs3)c(=O)n(C[C@H]3CCCO3)c2n1	-	-	-	0	0	-
Cc1cc(C)c2c(=N)c3ccccc3n(CCCCCCCCn3c4ccccc4c(=N)c4c(C)cc(C)nc43)c2n1	0	-	0	?	10µM	-52
CCCCCCCCNc1nc(Cl)nc(NCc2ccco2)n1	0	0	0	0	0	0
O=C(NCC(c1cccnc1)N1CCN(c2ccccc2F)CC1)c1ccccc1 (stereo unspecified)	0	0	0	?	?	0
O=C(Nc1ccc2oc(-c3ccc(Br)cc3)nc2c1)c1cc2ccccc2o1	-	0[12.3 µM]	-	10µM	?	-
COc1cccc(C2c3[nH]c4ccccc4c3C[C@H]3C(=O)N(C4CC4)CC(=O)N23)c1 (stereo partly specified)	0	-	-	?	?	0
